The chains are these.
B1: Caulobacter ParB omega fusion; a variant is named by its letters at X, in order, B8GW30 (parent)
chain: MESVVVGEPGMSEGRRGLGRGLSALLGEVDAAPAQAPGEQLGGSREAPIEILQRNPDQPRRTFREEDLEDLSNSIREKGVLQPILVRPSPDTAGEYQIVAGERAWRAAQRAGLKTVPIMVRELDDLAVLEIGIIENVQRADLNVLEEALSYKVLMEKFERTQENIAQTIGKSXSHVANXMRLLXLPDEVQSYLVSGELTAXHARAIAAAADPVALAKQIIEGGLSVRETEALARKAPNLSAGKSKGGRPPRVKDTDTQALESDLSSVLGLDVSIDHRGSTGTLTITYATLEQLDDLCNRLTRGI

Over roughly 81,000 sequences, “one-hybrid fitness for binding NBS DNA” has its median near -0.1; the highest 2% begin near 0.36. This excerpt belongs to a sample that is enriched for the highest values.

This test covers variants of B1. Description: one-hybrid fitness for binding NBS DNA (the Noc-binding site; scaled: cognate 1, non-cognate 0); higher = stronger binding. The settings on record: with NBS DNA site. Summed up: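 Caulobacter ParB libraries with four specificity codons randomised were screened by bacterial one-hybrid selection in the E. coli USO strain, using a HIS3 reporter whose site lies 19 bp from the promoter. Selection ran for 48 hours at 37°C on M9 lacking histidine, with 0.1 mM IPTG and 5 mM 3-AT. Plasmids were Illumina-sequenced before and after selection, three replicate libraries were pooled, and variants with under 10 reads were dropped. Fitness is the log change in each variant's read ratio to wild type, rescaled against the cognate and non-cognate sites.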
With VYRA, the “one-hybrid fitness for binding NBS DNA” value is no more than 0.2.

With IHWG, the “one-hybrid fitness for binding NBS DNA” value was no more than 0.2.

With RKRQ, the “one-hybrid fitness for binding NBS DNA” value turned out to be 0.246.

As to RPLT, the “one-hybrid fitness for binding NBS DNA” value was no more than 0.2.

For the variant RSLT, the “one-hybrid fitness for binding NBS DNA” value was found to be 0.292.

For the variant RKRG, the “one-hybrid fitness for binding NBS DNA” value came to 0.238.

As for RKCQ, the “one-hybrid fitness for binding NBS DNA” value is no more than 0.2.

In the case of RKQH, the “one-hybrid fitness for binding NBS DNA” value is no more than 0.2.

Consider RKCT, for which the “one-hybrid fitness for binding NBS DNA” value is 0.583.

For the variant RKRT, the “one-hybrid fitness for binding NBS DNA” value came to 0.676.

As to RCLT, the “one-hybrid fitness for binding NBS DNA” value was found to be 0.436.

With RKCM, the “one-hybrid fitness for binding NBS DNA” value is no more than 0.2.

Consider RKQP, for which the “one-hybrid fitness for binding NBS DNA” value is no more than 0.2.

On to RKQT, for which the “one-hybrid fitness for binding NBS DNA” value worked out at 0.606.

Regarding YFSE, the “one-hybrid fitness for binding NBS DNA” value is no more than 0.2.

Regarding GPRA, the “one-hybrid fitness for binding NBS DNA” value was no more than 0.2.

On to PFTR, for which the “one-hybrid fitness for binding NBS DNA” value was no more than 0.2.

Consider YKRA, for which the “one-hybrid fitness for binding NBS DNA” value is no more than 0.2.

On to NSHG, for which the “one-hybrid fitness for binding NBS DNA” value is no more than 0.2.

As to NIIS, the “one-hybrid fitness for binding NBS DNA” value was no more than 0.2.

For the variant GQRS, the “one-hybrid fitness for binding NBS DNA” value is no more than 0.2.

In the case of NYVI, the “one-hybrid fitness for binding NBS DNA” value is no more than 0.2.

Regarding EAFS, the “one-hybrid fitness for binding NBS DNA” value is no more than 0.2.

As to LCHL, the “one-hybrid fitness for binding NBS DNA” value was no more than 0.2.

Turning to RKWT, the “one-hybrid fitness for binding NBS DNA” value was 0.456.

Take RKNQ: the “one-hybrid fitness for binding NBS DNA” value is no more than 0.2.

Turning to RKNG, the “one-hybrid fitness for binding NBS DNA” value was no more than 0.2.

Take RIWT: the “one-hybrid fitness for binding NBS DNA” value stood at 0.279.

Turning to RKGQ, the “one-hybrid fitness for binding NBS DNA” value was no more than 0.2.

For the variant RTLP, the “one-hybrid fitness for binding NBS DNA” value is no more than 0.2.

Take RKNT: the “one-hybrid fitness for binding NBS DNA” value worked out at 0.698.

With RKGT, the “one-hybrid fitness for binding NBS DNA” value came out at 0.649.

Take RTLT: the “one-hybrid fitness for binding NBS DNA” value worked out at 0.461.

With RFWT, the “one-hybrid fitness for binding NBS DNA” value was no more than 0.2.

Consider RKGM, for which the “one-hybrid fitness for binding NBS DNA” value was determined as 0.218.

Take RTLY: the “one-hybrid fitness for binding NBS DNA” value was no more than 0.2.

On to RNGC, for which the “one-hybrid fitness for binding NBS DNA” value was no more than 0.2.

RYHW: the “one-hybrid fitness for binding NBS DNA” value was no more than 0.2.

Consider PRPF, for which the “one-hybrid fitness for binding NBS DNA” value was no more than 0.2.

As for RYAS, the “one-hybrid fitness for binding NBS DNA” value is 0.342.

Consider NTFG, for which the “one-hybrid fitness for binding NBS DNA” value was no more than 0.2.

Turning to PTNR, the “one-hybrid fitness for binding NBS DNA” value was no more than 0.2.

As to VRMT, the “one-hybrid fitness for binding NBS DNA” value was no more than 0.2.

Turning to RKSF, the “one-hybrid fitness for binding NBS DNA” value is no more than 0.2.

Consider RKIT, for which the “one-hybrid fitness for binding NBS DNA” value amounted to 0.361.

For RKDT, the “one-hybrid fitness for binding NBS DNA” value was found to be 0.498.

Take RKLT: the “one-hybrid fitness for binding NBS DNA” value stood at 0.579.

On to RKDF, for which the “one-hybrid fitness for binding NBS DNA” value is no more than 0.2.

In the case of RKYT, the “one-hybrid fitness for binding NBS DNA” value was 0.643.

Take RKST: the “one-hybrid fitness for binding NBS DNA” value is 0.639.

For RKPT, the “one-hybrid fitness for binding NBS DNA” value came to 0.236.

As for RKSC, the “one-hybrid fitness for binding NBS DNA” value stood at 0.273.

Take RKLY: the “one-hybrid fitness for binding NBS DNA” value was no more than 0.2.

For the variant RKLK, the “one-hybrid fitness for binding NBS DNA” value was no more than 0.2.

Regarding IDAR, the “one-hybrid fitness for binding NBS DNA” value is no more than 0.2.

Turning to TMSR, the “one-hybrid fitness for binding NBS DNA” value is no more than 0.2.

For SFKS, the “one-hybrid fitness for binding NBS DNA” value is no more than 0.2.

For the variant WVLY, the “one-hybrid fitness for binding NBS DNA” value was no more than 0.2.

As for SIAR, the “one-hybrid fitness for binding NBS DNA” value was no more than 0.2.

In the case of RKVI, the “one-hybrid fitness for binding NBS DNA” value was no more than 0.2.

As for KPTD, the “one-hybrid fitness for binding NBS DNA” value is no more than 0.2.

In the case of SPSM, the “one-hybrid fitness for binding NBS DNA” value is no more than 0.2.

As for RVWC, the “one-hybrid fitness for binding NBS DNA” value is no more than 0.2.

With RSWT, the “one-hybrid fitness for binding NBS DNA” value turned out to be 0.215.

RPWT: the “one-hybrid fitness for binding NBS DNA” value is no more than 0.2.

As for RKHT, the “one-hybrid fitness for binding NBS DNA” value turned out to be 0.645.

As for RCWT, the “one-hybrid fitness for binding NBS DNA” value stood at 0.418.

Turning to RKHP, the “one-hybrid fitness for binding NBS DNA” value is no more than 0.2.

In the case of RKHH, the “one-hybrid fitness for binding NBS DNA” value came out at 0.245.

On to NLDC, for which the “one-hybrid fitness for binding NBS DNA” value was no more than 0.2.

With PTPS, the “one-hybrid fitness for binding NBS DNA” value is no more than 0.2.

As to QRQF, the “one-hybrid fitness for binding NBS DNA” value stood at 0.323.

Turning to QRQN, the “one-hybrid fitness for binding NBS DNA” value worked out at 0.402.

Consider QCQM, for which the “one-hybrid fitness for binding NBS DNA” value was no more than 0.2.

In the case of QLQQ, the “one-hybrid fitness for binding NBS DNA” value is no more than 0.2.

QREQ: the “one-hybrid fitness for binding NBS DNA” value is no more than 0.2.

With QRQC, the “one-hybrid fitness for binding NBS DNA” value amounted to 0.362.

Consider QHQH, for which the “one-hybrid fitness for binding NBS DNA” value was no more than 0.2.

For the variant QRQH, the “one-hybrid fitness for binding NBS DNA” value was 0.544.

Consider QSQM, for which the “one-hybrid fitness for binding NBS DNA” value is no more than 0.2.

Take QCQH: the “one-hybrid fitness for binding NBS DNA” value was 0.222.

QRQQ: the “one-hybrid fitness for binding NBS DNA” value was 0.397.

For QRQM, the “one-hybrid fitness for binding NBS DNA” value is 0.395.

With WQMR, the “one-hybrid fitness for binding NBS DNA” value was no more than 0.2.

Values taken from a collection of fitness landscapes (doi:10.1016/j.celrep.2020.107928).
